Rows were chosen to be rich in hits. Some 14% of all compounds tested hit in one or more screens of this group.
HCV inh = blocks hepatitis C virus; Huh7.5.1 HCVcc-Cre infection, luciferase reporter, 44 h; Potency, µM (highest dose often 41.8 µM), actives largely listed as inhibitors; 340,000 compounds, 3.4% hits; AID 651820
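Infectious HCVcc-Cre (~0.5 moi) was added to cells just after compound, with cells seeded 4 h earlier at 1,000 per well. Luciferase activity after 44 h culture reported infection; substrate was incubated 15 min at room temperature before reading.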
MARV entry inh = Marburg virus entry inhibition; Marburg virus pseudotyped entry inhibition, cell reporter; AID 540276; 300,000 compounds, 1.8% hits; Potency, µM (series often up to 37.8 µM), actives largely listed as inhibitors; calls by dose curve; tested in HEK293 cells
Pf growth 96h = P. falciparum growth inhibition at 96 hours. P. falciparum luciferase reporter growth, 96 h. Potency, µM (series often up to 28.7 µM), usual class: inhibitors. 320,000 compounds, 6.9% hits
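Compounds incubated with erythrocytes infected by luciferase-expressing P. falciparum (2% hematocrit, 0.05% parasitemia final) for 96 hours, 37 C in 5% CO2. Growth inhibition scored as decreased luciferase luminescence.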
LASV entry inh = inhibitors of Lassa virus binding or cell entry | Potency, µM (top dose mostly 37.9 µM), usual class: inhibitors | Lassa virus pseudotype entry inhibition, cell reporter | 300,000 compounds, 1.2% hits; calls by dose curve; tested in HEK293 cells; further: nearly all actives have a fitted effect of over 50% in size
Pf growth 48h = inhibits P. falciparum growth in the first generation, 48 h. P. falciparum luciferase growth in erythrocytes, 48 h. Potency, µM (doses to about 28.7 µM), usual class: inhibitors. 310,000 compounds, 5.9% hits. AID 504832
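Growth was read as firefly luciferase luminescence after a 48 h, 37 C, 5% CO2 exposure of compounds to reporter-bearing P. falciparum cultures (0.1% parasitemia, 2% hematocrit final) in Albumax-supplemented RPMI 1640.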
HCMV inh = inhibitors of human cytomegalovirus. activity change, negative = inhibition, % at 57.5 µM. 410,000 compounds, 4.5% hits. HFF cells, HCMV-luciferase reporter, 72 h; hits give low values. AID 1259415; in the data active means activity change below about -60%; inconclusive means no clear call, values can overlap the other calls; inactive means above about -39%
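Human foreskin fibroblasts infected with luciferase-reporter HCMV at MOI 1 PFU/cell, compounds at two doses. Luciferase measured 72 h post infection; normalized to buffer-only basal and Salinomycin (10uM) controls.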
Hits are given with their value; – = inactive; ? = inconclusive; · = not tested or not shown. Unless noted, the call rests on the fitted dose curve; in most records, active means well fitted inhibition curve with a large enough effect; inconclusive means small, poorly fitted or top-dose-only effect, or another doubt; inactive means no such curve, though single readings can be large or run the other way.

SMILES	HCV inh	MARV entry inh	Pf growth 96h	LASV entry inh	Pf growth 48h	HCMV inh
CC(=O)/C(N=Nc1ccc2c(c1)OCO2)=C(\C)O	–	?	–	–	–	–
O=C1C=C(c2cccc3c2oc2ccccc23)C[C@@H](c2ccc(F)cc2)C1	?	·	–	·	2.3µM	–
O=S(=O)(Nc1cccc(-c2cn3cccnc3n2)c1)c1ccc(-c2ccccc2)cc1	4.47µM	–	–	–	–	-76.7
Cc1ccc(N(C(=O)c2csnn2)C(C(=O)NC2CCCC2)c2ccccn2)c(C)c1 (stereo not drawn)	–	–	–	·	–	–
CCOC(=O)c1sc(NC(=O)c2cc(-c3ccc(C)cc3)nc3ccccc23)c(C#N)c1C	–	–	–	–	?	-102.8
CCOC(=O)N1CCC(NCCNC(=O)c2cccc(F)c2)CC1	–	·	–	·	–	–
CCc1nc2c(cnn2-c2ccc(F)cc2)c(=O)n1-c1ccc(N2CCC(C)CC2)cc1	–	·	3.3µM	·	·	?
Cc1c(/C=N/NC(=O)c2sc3ccccc3c2Cl)cnn1C	–	–	–	–	–	–
Cc1cccc(-n2c(/C=C/c3ccccc3O)nc3ccccc3c2=O)c1	·	·	·	?	·	-98.2
CSc1ccc(NC(=O)N2CC=C(n3c(=O)[nH]c4ccccc43)CC2)cc1	10µM	?	?	?	?	–
Cc1cc(C)c(NC(=O)CN(CC(=O)O)CC(=O)O)c(C)c1Br	·	·	3.4µM	·	–	·
O=C(CC1S/C(=N/N=C/c2cccs2)NC1=O)Nc1ccc(Cl)c(Cl)c1 (stereo not drawn)	–	–	?	?	–	–
CCN(c1ccc(OC)cc1)S(=O)(=O)N1CCCC(C(=O)NC(C)c2ccccc2)C1 (stereo not drawn)	·	·	·	·	·	–
O=C(NCc1cccc(Cl)c1)C1CCC(=O)N(CCCN2CCOCC2)C1 (stereo not drawn)	–	·	–	·	–	–
Cc1cc(C)n(C(=O)CNC(=O)C2COc3ccccc3O2)n1 (stereo not drawn)	–	–	–	–	–	–
S=c1sc2c(N3CCOCC3)ncnc2n1-c1ccccc1	–	·	14.7µM	·	·	–
COC(=O)c1ccc(C(=O)OC)c(NC(=O)CN2CCN(c3ccccc3)CC2)c1	–	9.2µM	–	?	–	–
Cc1cccc(N2CCN(C(=O)CCC(=O)NNc3nc4ccccc4c4nc(C)nn34)CC2C)c1 (stereo not drawn)	·	–	·	–	·	–
COc1ccc(C(=O)NCC(c2cccnc2)N2CCc3ccccc32)cc1 (stereo not drawn)	·	·	·	–	·	–
COc1cccc(C(c2sc3nc(-c4ccco4)nn3c2O)N2CCC3(CC2)OCCO3)c1 (stereo not drawn)	·	·	·	–	·	–
O=C(Nc1ccc(NC(=O)c2cccs2)cc1)c1ccc(Cl)cc1	·	·	·	–	·	–
CCC(=O)c1cc(F)c(N2CCN(S(=O)(=O)c3ccc(C)cc3)CC2)cc1C	12.6µM	?	10.4µM	–	?	–
Clc1ccc(-c2nc3ccccn3c2CN2CCCCC2)cc1	–	·	–	·	?	-76.7
O=C(c1ccco1)N1CCN(Cc2ccc(Cl)cc2)CC1	–	–	–	–	?	–
COC(=O)CCC(=O)OC1(C)C(=O)C2=CN(CC(C)C)C(c3ccc(OC)cc3)=CC2=C(Br)C1=O (stereo not drawn)	·	·	13.1µM	·	?	·
SMILES	HCV inh	MARV entry inh	Pf growth 96h	LASV entry inh	Pf growth 48h	HCMV inh
CC(C)(C)C(=O)N1CCN(c2ccc([N+](=O)[O-])c(NCc3cccnc3)c2)CC1	–	–	–	?	?	–
CCN(c1ccccc1)S(=O)(=O)c1c(C)noc1C	–	–	–	?	?	–
Cc1oc(-c2cccs2)nc1CN1CCN(CC(C)C)C(CCO)C1 (stereo not drawn)	–	–	1.9µM	–	–	–
O=C(Nc1ccccc1O)c1cc(S(=O)(=O)N2CCOCC2)c(Cl)cc1Cl	·	?	–	–	7.4µM	?
Cc1ccc(CNC(=O)Cn2cnc(C(=O)Nc3ccc(C)c(C)c3)n2)o1	–	·	·	·	·	–
C#CCN1C=CC(=O)[C@@H](OC(=O)Nc2ccc(C)cc2)[C@H]1c1ccccc1Br	–	·	·	·	·	–
CCc1cc(=O)[nH]c(SCc2nc(-c3cccc(Cl)c3)no2)n1	·	·	·	?	·	–
Cc1cc(C)cc(OCc2nc3ncc(Br)cc3[nH]2)c1	?	?	·	?	·	-63
Cc1ccc(C(=O)CN2C(=O)c3ccccc3S2(=O)=O)cc1	–	?	–	?	3.7µM	-88
COc1ccccc1N(CC(=O)Nc1ccccc1C(F)(F)F)S(=O)(=O)c1ccc(C)cc1	·	?	·	–	·	–
Cc1cccc2c1cnn2C(=O)CCC(=O)NCc1ccc(F)cc1	–	·	14.7µM	·	–	–
CC(C)c1ccc(S(=O)(=O)N2CCN(C(C)C(=O)N3CCCC3)CC2)cc1 (stereo not drawn)	–	–	11.7µM	?	?	-70.0
O=C(NC1CCCC1)C(c1ccccc1)N(Cc1ccco1)C(=O)Cc1cccs1 (stereo not drawn)	–	–	–	–	–	–
CCOC(=O)N1CCN(c2ncc3c(n2)CC(c2ccc(Cl)cc2)CC3=O)CC1 (stereo not drawn)	·	–	·	?	·	-103
CC1(C(=O)NS(=O)(=O)c2ccc(Br)cc2)CCN1C(=O)C1CCCCC1 (stereo not drawn)	·	·	·	·	·	–
Cc1cc(C)cc(CN2CCC(Oc3ccc(C(=O)N4CCCC4)cc3)CC2)c1	–	?	–	?	11.7µM	–
CC1C[N+](=C2C=C(N3CCOCC3)CC(C)(C)C2)CC(C)O1 (stereo not drawn)	–	–	12µM	–	?	–
Cc1ccc(C)c(S(=O)(=O)N2CCCCC2CCNC(=O)C(=O)NCc2cccnc2)c1 (stereo not drawn)	–	?	?	–	?	–
Cc1ccsc1C1Nc2ccc3ncccc3c2C2=C1C(=O)CC(C)(C)C2 (stereo not drawn)	–	?	1.2µM	?	1.7µM	?
Cc1ccc(/C=C2/SC(=S)N(CCC(=O)N3CCN(C)CC3)C2=O)cc1	?	?	12µM	–	?	-74
O=C(NC(c1ccc(Cl)cc1)c1ccsc1)C1CCN(CCOc2ccc(Cl)cc2)CC1 (stereo not drawn)	·	·	·	·	·	–
Cc1c(-c2cccc(NC(=O)c3ccc(F)c(F)c3)c2)nc2ncccn12	·	·	·	–	·	–
CC1CCN(C(=O)C2CCCN(c3ncnc4c3nc3n4CCCCC3)C2)CC1 (stereo not drawn)	?	–	9.3µM	?	–	–
Cc1cccc(Nc2nc(NCc3ccco3)nc(N3CCOCC3)n2)c1	?	2.31µM	?	?	?	–
COc1ccc(-c2cc(C(=O)Nc3c(C)n(C)n(-c4ccccc4)c3=O)no2)cc1	–	?	8.3µM	–	?	–
N=c1c2ccccc2nc2n1CCCCCCCCCCC2	12.6µM	?	·	?	·	?
CCCOc1ccc(/C=C/C(=O)NC2CCCCC2)cc1OC	?	–	?	–	–	–

Source: PubChem BioAssay
